# According to ChEMBL document CHEMBL3988442, “University of Dundee, Small-Polar-MMV Screening Library” (2021):
# Hit rate of the full screen: of about 53,000 compounds, about 900 (1.7%) showed an effect of 50% or more. Many of the other results were omitted from the sample, so strong results are more common in it than they were.
# System: Mycobacterium tuberculosis
# Test: Cornell - Phenotypic assay to identify agents that inhibit growth of Mycobacterium tuberculosis
# Assay type: functional
# Set-up: scale not given: direction of the effect not stated beside the values
# Settings: 10 mM as filed; unlikely as a test dose
row,Compound,Percent Effect [%]
1,CC(=O)N1CC[C@@H]2O[C@@H](COCC(=O)N3CCCC3)CC[C@@H]21,-45.3
2,CN(Cc1ccc2c(c1)OCO2)C(=O)c1ccc(C2CCCNC2)cc1 (stereo not given),14.52
3,CCCn1ncc(-c2ccnc(NC3CCSC3)n2)c1C (stereo not given),-4.809
4,CC(O)CNc1nc(-c2cccnc2)nc2c1CCC2 (stereo not given),12.92
5,Cn1ccc(NC(=O)Cc2ccccc2F)n1,-2.791
6,CCN(C(=O)c1ccc2c(c1)OCO2)C1CC(=O)NC1=O (stereo not given),-9.897
7,Cc1cccc(C2(O)CCN(Cc3ccccc3N3CCCC3)CC2)c1,33.4
8,Nc1ncc(-c2ccc(Cl)cc2)c(C2CCCNC2)n1 (stereo not given),-8.441
9,CNS(=O)(=O)c1cc(C(=O)NC2CCOc3ccccc32)cc(C)c1C (stereo not given),-0.5765
10,Fc1ccc(C(NCc2nnc(-c3ccco3)o2)C2CCC2)cc1 (stereo not given),56.57
11,Cn1c2ccccc2c2ncn(CCCN3CCOCC3)c(=O)c21,-22.77
12,CN(C)C(=O)c1cncnc1-c1ccc(CNC(=O)C2CC2)cc1,37.26
13,Cc1ccc(OCC(=O)NS(=O)(=O)Cc2ccccc2)cc1,7.336
14,COc1ccc(CCN(C)C(=O)c2cc(C(C)=O)c[nH]2)cc1OC,-7.568
15,CN(C)c1nc2n(c(=O)n1)CCN2C(=O)Nc1ccc(Cl)cc1,-48.51
16,CCOc1ccccc1C(=O)NS(=O)(=O)c1ccc2c(c1)OCCCO2,27.03
17,COCCn1cncc1CN1CCCC(C)(c2ccccc2)C1 (stereo not given),16.9
18,Cn1nc(Cl)cc1C(=O)N1CCC(C(=O)c2nc3ccccc3s2)CC1,-10.64
19,COc1ccc(NC(=O)CNc2ccc(Br)cc2F)cc1,107.2
20,COc1cccc(N2CCC(CNC(=O)NCc3ccco3)C2)c1 (stereo not given),-31.24
21,Cc1nnc(N2CC[C@@H](OCC3CC3)[C@@H](Cc3ccccc3)C2)s1.O=C(O)C(F)(F)F,81.09
22,CSCCCN1CCN(c2ccc(Cl)cn2)CC1,62.54

row,Compound,Percent Effect [%]
1,COCCn1ccc2c(C(=O)O)cccc21,17.17
2,Cc1ccc(-c2cc(N)c(=O)n(CC(=O)NCC3CCCCC3)n2)s1,31.53
3,C/N=C1/c2cc3cc(OC)ccc3n2CCN1Cc1ccccc1.Cl,57.78
4,Cc1cc(CN2CCCC2)cc(Oc2nc(C)cnc2C)c1,-0.05473
5,CCc1ccc(NC(=O)c2ncc(C(N)=O)cc2Cl)cc1F,15.72
6,Cn1cc(S(=O)(=O)Nc2c(F)cccc2N2CCCC2)cn1,-1.726
7,Fc1cccc(Cl)c1CNCCOc1ccccn1,41.65
8,Fc1ccc(NCc2ncc[nH]2)cc1Br,55.27
9,CCN(CC)c1nc(Nc2cccc(C(=O)O)c2)nc2ccccc12,-13.69
10,CN1CC2(CCCN(CCOCc3ccccc3)C2)OC1=O (stereo not given),17.75
11,Cc1cn([C@H]2CCNC[C@]2(C)O)c(=O)[nH]c1=O,34.03
12,Br.CCOc1ccc(N(CC(=O)c2ccccc2)C2=NCCCCC2)cc1,104.2
13,Cc1noc(C(C)Nc2ccc(N3CCOCC3)cc2C)n1 (stereo not given),61.87
14,CCOc1cccc(COC(=O)c2cc(Cl)ccn2)n1,14.29
15,Cc1nc(N2CCCC2)nc2c1CCN(Cc1ccco1)CC2.O=C(O)C(F)(F)F,96.95
16,Cc1cccc(CNC(=O)NCC2CCN(Cc3ncc[nH]3)C2)c1 (stereo not given),26.47
17,CCc1ccc(O)c(C(=O)N2CCN(CC(=O)N(CC)CC)CC2)c1,-14.81
18,O=S(=O)(Cc1ccccc1)NCCNc1ccc(-n2cccc2)nn1,12.63
19,COCCN1CC2(CCN(Cc3ccco3)CC2)c2ccccc21,57.89
20,COc1cccc(CNCC2CN(C)CCO2)c1 (stereo not given),10.27
21,Cc1nn(C)c(C)c1-c1ccc(=O)n(C(C)C(=O)NC2CC2)n1 (stereo not given),11.69
22,O=C(NCCC(=O)N1CCCC1)c1ccc(SCc2cccnc2)cc1,35.93

row,Compound,Percent Effect [%]
1,CN(C)CC1CN(c2cnc3ccccc3n2)CCO1 (stereo not given),-10.68
2,O=C(c1cc(C2CC2)on1)N1C[C@H]2CC[C@](O)(c3ccccc3F)[C@H]2C1,7.092
3,CC(C)(C)n1ncc(NCc2ccccc2)c(Cl)c1=O,-56.94
4,Cc1ccccc1NC1CCN(C(=O)CCc2ccco2)CC1,50.28
5,OCCCN(CCn1cncn1)c1ccccc1,-44.33
6,CCS(=O)(=O)CCN1CCC(N(C)Cc2noc(C(C)C)n2)C1 (stereo not given),13.23
7,Cc1ccc(C)c(S(=O)(=O)CCN2CCCC2Cn2cncn2)c1 (stereo not given),23.02
8,Cc1ccc2nnc(C(=O)NCC3CCCC3)nc2c1,99.7
9,CC(C)(C)NS(=O)(=O)c1cc(NC(=O)C2CC2)ccc1F,50.55
10,CCOc1ccc(NC(=O)NCc2csc(NC)n2)cc1C,21.98
11,O=C(O)C1(Oc2ccc3ccccc3c2)CCN(c2ncccn2)CC1,20.42
12,CC(C)n1ccc(CN2CCN(c3cc(NC4CC4)nc(N)n3)CC2)c1,13.37
13,COc1ccc(C2SCC(=O)Nc3n[nH]cc32)c(OC)c1OC (stereo not given),-14.08
14,Cn1cc(-c2nc(C(=O)N3CCCC3c3cnn(C)c3)cs2)cn1 (stereo not given),20.68
15,CCC(CO)NCc1ccc(-c2ccccc2)o1.Cl (stereo not given),5.639
16,CCCN(CCc1ccccn1)C(=O)Cn1cc(C)cn1,6.805
17,CCOCC1CN(C(=O)c2ccnnc2)Cc2cnn(CC)c21.O=C(O)C(F)(F)F (stereo not given),10.27
18,O=C(CCn1ccc2ccc(Cl)cc21)NCc1ccc(C(=O)O)cc1,28.36
19,CC(C)(C#N)C(=O)Nc1nccn1Cc1ccc(Br)cc1,15.16
20,CCN1CCCC(O)(c2nc(C)c(CCOc3ccccc3Cl)s2)CC1 (stereo not given),12.65
21,COCCn1c(CN2CCCO2)cnc1S(=O)(=O)CC1CCCCC1,19.4
